Compound activity: PubChem BioAssay, National Center for Advancing Translational Sciences (NCATS)
BAZ2B inh: qHTS Assay for Inhibitors of BAZ2B. AlphaScreen BAZ2B-H3K14Ac peptide displacement. Potency, µM (highest dose often 114 µM), inactives show top-dose activity change, negative = inhibition, usual class: inhibitors. actives 4.4% (n = 360,000). AID 504333, 2011; also: potency is read from the fitted curve at half-maximal effect; % is scaled to controls: 0 for no effect and ±100 for the full control effect; nearly all actives have a fitted effect of over 60% in size
Target sequence (Q9UIF8 whole entry, looked up): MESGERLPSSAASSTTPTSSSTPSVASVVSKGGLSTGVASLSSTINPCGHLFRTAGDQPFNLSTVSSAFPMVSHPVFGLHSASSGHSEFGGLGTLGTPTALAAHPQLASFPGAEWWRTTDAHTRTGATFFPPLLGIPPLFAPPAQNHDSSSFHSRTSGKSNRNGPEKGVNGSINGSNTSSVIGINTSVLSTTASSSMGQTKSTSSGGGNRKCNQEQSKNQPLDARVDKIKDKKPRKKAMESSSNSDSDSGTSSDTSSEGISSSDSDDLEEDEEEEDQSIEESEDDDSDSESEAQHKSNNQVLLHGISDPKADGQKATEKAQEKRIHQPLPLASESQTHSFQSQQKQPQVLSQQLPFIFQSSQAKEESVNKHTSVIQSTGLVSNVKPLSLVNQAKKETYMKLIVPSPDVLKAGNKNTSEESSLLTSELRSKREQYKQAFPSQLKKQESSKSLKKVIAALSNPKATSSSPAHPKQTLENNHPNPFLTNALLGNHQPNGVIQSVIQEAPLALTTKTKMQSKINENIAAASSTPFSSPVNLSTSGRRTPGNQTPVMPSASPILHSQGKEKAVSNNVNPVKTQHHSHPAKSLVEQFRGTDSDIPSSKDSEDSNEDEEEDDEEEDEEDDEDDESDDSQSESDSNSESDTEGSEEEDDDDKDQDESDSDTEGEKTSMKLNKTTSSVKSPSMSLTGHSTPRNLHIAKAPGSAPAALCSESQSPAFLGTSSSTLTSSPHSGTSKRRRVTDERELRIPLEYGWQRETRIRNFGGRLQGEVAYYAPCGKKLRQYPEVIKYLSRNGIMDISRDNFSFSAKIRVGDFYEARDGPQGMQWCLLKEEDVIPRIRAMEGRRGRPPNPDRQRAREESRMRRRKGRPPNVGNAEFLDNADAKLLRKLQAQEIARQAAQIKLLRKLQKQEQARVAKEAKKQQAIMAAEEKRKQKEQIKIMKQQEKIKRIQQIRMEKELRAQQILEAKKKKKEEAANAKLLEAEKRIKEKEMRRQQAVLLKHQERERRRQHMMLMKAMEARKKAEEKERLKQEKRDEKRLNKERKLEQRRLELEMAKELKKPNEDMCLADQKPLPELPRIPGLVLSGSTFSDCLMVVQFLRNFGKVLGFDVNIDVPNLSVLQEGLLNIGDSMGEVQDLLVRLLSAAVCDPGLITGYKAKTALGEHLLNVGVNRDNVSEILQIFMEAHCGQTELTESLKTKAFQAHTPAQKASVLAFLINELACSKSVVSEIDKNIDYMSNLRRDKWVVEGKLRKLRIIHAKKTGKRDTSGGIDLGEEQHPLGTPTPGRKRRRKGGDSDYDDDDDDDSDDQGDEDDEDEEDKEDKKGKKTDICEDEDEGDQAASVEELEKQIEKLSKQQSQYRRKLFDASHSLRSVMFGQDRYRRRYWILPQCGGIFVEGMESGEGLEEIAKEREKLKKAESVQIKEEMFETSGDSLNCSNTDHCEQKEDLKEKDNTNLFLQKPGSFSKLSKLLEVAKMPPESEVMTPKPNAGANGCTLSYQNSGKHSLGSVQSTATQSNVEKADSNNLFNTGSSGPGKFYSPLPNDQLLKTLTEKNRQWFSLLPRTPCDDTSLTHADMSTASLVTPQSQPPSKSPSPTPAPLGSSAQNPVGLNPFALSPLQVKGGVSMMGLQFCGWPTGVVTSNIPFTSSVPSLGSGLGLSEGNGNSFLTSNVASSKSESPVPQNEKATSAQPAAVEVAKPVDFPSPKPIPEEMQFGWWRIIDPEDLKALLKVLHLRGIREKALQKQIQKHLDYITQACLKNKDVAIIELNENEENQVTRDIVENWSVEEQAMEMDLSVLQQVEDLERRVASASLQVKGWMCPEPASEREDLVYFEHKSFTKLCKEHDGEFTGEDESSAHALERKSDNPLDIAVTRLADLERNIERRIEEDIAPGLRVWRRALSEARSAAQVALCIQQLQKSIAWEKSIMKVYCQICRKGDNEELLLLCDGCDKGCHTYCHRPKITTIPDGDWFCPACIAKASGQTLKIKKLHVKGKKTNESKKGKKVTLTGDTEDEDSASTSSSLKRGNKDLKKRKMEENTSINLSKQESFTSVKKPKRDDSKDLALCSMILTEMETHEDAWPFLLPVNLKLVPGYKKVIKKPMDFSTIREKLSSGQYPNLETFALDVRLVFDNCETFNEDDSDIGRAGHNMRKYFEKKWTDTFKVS
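AlphaScreen displacement of biotin-H3(5-23)K14Ac peptide (50 nM final) from BAZ2B (50 nM final) in PBS pH 7.4, 0.01% Tween-20; complex preformed 30 min RT, then compounds (top 110 uM) 30 min RT, beads 20 min dark.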
JMJD2A Tudor inh: qHTS Assay for Inhibitors of JMJD2A-Tudor Domain. Lysine-specific demethylase 4A (Homo sapiens), O75164. AlphaScreen JMJD2A-Tudor / H3K4me3 peptide binding. Potency, µM (series often up to 114 µM), without a hit: at the highest dose activity change, negative = inhibition, most hits filed as inhibitors. actives 4.4% (n = 390,000). AID 504339, 2011; also: potency is read from the fitted curve at half-maximal effect; % is scaled to controls: 0 for no effect and ±100 for the full control effect; nearly all actives have a fitted effect of over 50% in size
Six1-Eya2 blk: qHTS Assay for Inhibitors of the Six1/Eya2 Interaction; Homeobox protein SIX1 (Homo sapiens) + Protein phosphatase EYA2 (Homo sapiens), …; AlphaScreen GST-Six1/His-Eya2 binding, biochemical; stronger effect = lower value; activity change, % (no concentration beside the values); actives 0.56% (n = 360,000); in the data active = activity change below about -65%; inconclusive = mostly about -30% to -63%; also: % is scaled to controls: 0 for no effect and ±100 for the full control effect
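Homogeneous AlphaScreen proximity assay pairing GST-Six1 with His-tagged Eya2 (added as 5X mix: 250 nM and 500 nM) in 50 mM Tris pH 8.0, 300 mM NaCl, 1 mM TCEP. Glutathione donor and nickel acceptor beads; 1 h, 37 °C, dark.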
HP1b chromo inh: HTS for Inhibitors of HP1-beta Chromodomain Interactions with Methylated Histone Tails; Chromobox protein homolog 1 (Homo sapiens), P83916; AlphaScreen HP1-beta / biotin-H3K9me3 peptide binding; Potency, µM (titrated, usually from 114 µM), for inactives: at the highest dose activity change, negative = inhibition, usual class: inhibitors; actives 0.56% (n = 390,000); AID 540317, 2011; also: potency is read from the fitted curve at half-maximal effect; nearly all actives have a fitted effect of over 70% in size
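Compound inhibition of the preformed complex between 50 nM HP1-beta and 50 nM biotinylated H3K9me3 peptide was read by AlphaScreen. Buffer was PBS pH 7.4 with 0.01% Tween-20. Incubations ran 30 min at room temperature, with 10 ug/mL donor/acceptor beads.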
CtBP-E1A inh: qHTS Assay for Inhibitors of the CtBP/E1A Interaction. activity change, % (concentration not given with the values). actives 0.49% (n = 340,000). AID 651724, 2012. AlphaScreen GST-E1A/His-CtBP binding, 1536-well; stronger effect = lower value. CtBP / adenovirus E1A interaction (AlphaScreen); in the data active = activity change below about -65%; inconclusive = mostly about -30% to -63%; also: % is scaled to controls: 0 for no effect and ±100 for the full control effect
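GST-E1A and His-tagged CtBP (125 nM each as 5X stock) were preincubated with pin-transferred compound for 2 h at 37 °C in the dark, then glutathione donor and nickel acceptor beads were added for 1 h before AlphaScreen reading.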
G9a block: qHTS Assay for Inhibitors of Histone Lysine Methyltransferase G9a; Histone-lysine N-methyltransferase EHMT2 (Homo sapiens), Q96KQ7; G9a H3K9 monomethylation, AlphaScreen, 2 h; Potency, µM (series often up to 102 µM), for inactives: top-dose activity, negative = inhibition, hits mostly inhibitors; actives 8.8% (n = 350,000); also: potency is read from the fitted curve at half-maximal effect; % is scaled to controls: 0 for no effect and ±100 for the full control effect; nearly all actives have a fitted effect of over 75% in size
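Signal arises when biotinylated H3K9 peptide, once monomethylated, bridges streptavidin donor and antibody-captured acceptor beads. Enzyme at 20 nM was preincubated 15 min with test compounds; peptide 500 nM and SAM 20 uM then reacted for 2 h.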
An asterisk follows results filed as active; [ ] = another dose, or the depositor's remark. An excerpt weighted towards active compounds, which were near 10% of everything screened. Unless noted, calls follow the shape of the dose curve; as a rule, active = well fitted inhibition curve with a large enough effect; inconclusive = small, poorly fitted or top-dose-only effect; inactive = no such curve, though single readings can be large or run the other way.

How did O=C1C(Cl)=C(Nc2ccccc2O)C(=O)N1c1ccccc1 do in these assays?
BAZ2B inh: inconclusive; JMJD2A Tudor inh: 35.5µM*; Six1-Eya2 blk: -9.9; HP1b chromo inh: inconclusive; CtBP-E1A inh: -6.5; G9a block: 7.94µM*

How did C=CCn1c(O)c(N=NC(=O)c2ccccc2NS(=O)(=O)c2cccs2)c2ccccc21 do in these assays?
BAZ2B inh: 25.2%; JMJD2A Tudor inh: -19.2%; Six1-Eya2 blk: inconclusive; HP1b chromo inh: 14.9%; CtBP-E1A inh: -13.4; G9a block: 44.7µM*

Results for O=C(CSc1ccccc1)Nc1ccc2c(c1)OCCO2 ?
BAZ2B inh: -5.2%; JMJD2A Tudor inh: -10.2%; Six1-Eya2 blk: -6.2; HP1b chromo inh: 19.6%; CtBP-E1A inh: -0.8; G9a block: 79.4µM*

How did CCCCN(C)CCCNC(=O)CN1N=C(c2ccc(Cl)cc2)CCC1=O do in these assays?
BAZ2B inh: 12.9%; JMJD2A Tudor inh: -5.8%; Six1-Eya2 blk: -0.5; HP1b chromo inh: 20.0%; CtBP-E1A inh: 10.2; G9a block: 38.3%

How did CCC(C)NS(=O)(=O)c1ccc(S(=O)(=O)N2CC=C(c3ccc(F)cc3)CC2)cc1 (centres undefined) do in these assays?
BAZ2B inh: -25.9%; JMJD2A Tudor inh: inconclusive; Six1-Eya2 blk: -3.8; HP1b chromo inh: inconclusive; CtBP-E1A inh: 3.2; G9a block: 10µM*

How did CC1=C(C#N)c2nc(N)c(C#N)c(C)c2/C1=C\c1ccc(-c2ccccc2C(=O)O)o1 do in these assays?
BAZ2B inh: 12.6µM*; JMJD2A Tudor inh: 35.5µM*; Six1-Eya2 blk: inconclusive; HP1b chromo inh: 44.7µM*; CtBP-E1A inh: -11.5; G9a block: 7.94µM*

What do the screens show for `NS(=O)(=O)c1ccc(-c2ccc(C=C3C(=O)c4ccccc4C3=O)o2)cc1`?
BAZ2B inh: -1.4%; JMJD2A Tudor inh: -4.3%; Six1-Eya2 blk: 0.5; HP1b chromo inh: 51.8%; CtBP-E1A inh: 2.2; G9a block: 17.8%

How did S=C(NCCCn1ccnc1)Nc1ccc(Cl)cc1Cl do in these assays?
BAZ2B inh: 50.1µM*; JMJD2A Tudor inh: -11.7%; Six1-Eya2 blk: -1.7; HP1b chromo inh: 23.3%; CtBP-E1A inh: -2.0; G9a block: -45.1%

How did N#C/C(=C\c1coc2ccc(O)cc2c1=O)C(=O)Nc1nc2ccccc2s1 do in these assays?
BAZ2B inh: inconclusive; JMJD2A Tudor inh: 63.1µM*; Six1-Eya2 blk: -74.7*; HP1b chromo inh: inconclusive; CtBP-E1A inh: -87.1*; G9a block: inconclusive

Results for COc1ccc(OC)c(N(CC(=O)N2CCCC2)S(C)(=O)=O)c1 ?
BAZ2B inh: 0.7%; JMJD2A Tudor inh: -3.7%; Six1-Eya2 blk: -15.9; HP1b chromo inh: 21.3%; G9a block: 71.1%

Results for CN1CCN(c2ccc(S(=O)(=O)N3CCCCC3)cc2N)CC1 ?
BAZ2B inh: -26.9%; JMJD2A Tudor inh: 3.0%; Six1-Eya2 blk: 5.6; HP1b chromo inh: 35.8%; CtBP-E1A inh: 8.8; G9a block: inconclusive

What do the screens show for `CCn1c(=N)n(CC(=O)c2ccc(Cl)c(Cl)c2)c2ccccc21`?
BAZ2B inh: -0.6%; JMJD2A Tudor inh: 2.1%; Six1-Eya2 blk: 67.2; HP1b chromo inh: 56.3%; CtBP-E1A inh: 24.6; G9a block: 18.6%

How did O=C(Nc1ccc(S(=O)(=O)Nc2nccs2)cc1)c1ccc(=O)[nH]c1 do in these assays?
BAZ2B inh: 50.1µM*; JMJD2A Tudor inh: inconclusive; Six1-Eya2 blk: -17.6; HP1b chromo inh: -13.0%; CtBP-E1A inh: -25.4

How did CCOC(=O)c1c(NC(=O)COC(=O)c2ccccn2)sc(C)c1C do in these assays?
BAZ2B inh: inconclusive; JMJD2A Tudor inh: 6.4%; Six1-Eya2 blk: -1.1; HP1b chromo inh: 28.0%; CtBP-E1A inh: 3.1; G9a block: inconclusive

How did CCCC(C)C(=O)Nc1nc(C)c(-c2csc(Nc3cc(OC)ccc3OC)n2)s1 (centres undefined) do in these assays?
BAZ2B inh: inconclusive; JMJD2A Tudor inh: inconclusive; Six1-Eya2 blk: -24.3; HP1b chromo inh: -6.2%; CtBP-E1A inh: -9.2; G9a block: 14.1µM*

Results for Cc1nnc(SCC(=O)N2CC(=O)Nc3ccccc32)n1Cc1ccccc1 ?
BAZ2B inh: 0.1%; JMJD2A Tudor inh: 0.3%; Six1-Eya2 blk: 7.8; HP1b chromo inh: 41.0%; CtBP-E1A inh: 0.7; G9a block: -37.5%

How did CCC1C(C#N)=C(SCC(N)=O)NC2=C1C(=O)CC(C)(C)C2 (centres undefined) do in these assays?
BAZ2B inh: 0.8%; JMJD2A Tudor inh: 70.8µM*; Six1-Eya2 blk: -5.4; HP1b chromo inh: -6.0%; CtBP-E1A inh: 5.8; G9a block: 39.8µM*

Results for COc1ccc(CNC2C[C@H]3CCCC(=O)N4CC[C@@H](C2)[C@@H]34)cc1 (some centres undefined) ?
JMJD2A Tudor inh: -12.3%; Six1-Eya2 blk: -1.9; HP1b chromo inh: 21.4%; CtBP-E1A inh: 0.0; G9a block: 37.0%

What do the screens show for `O=C(CN1CCc2ccccc2C1)Nc1cccc(S(=O)(=O)N2CCCC2)c1`?
JMJD2A Tudor inh: inconclusive; Six1-Eya2 blk: -2.1; HP1b chromo inh: inconclusive; CtBP-E1A inh: 5.5; G9a block: 3.98µM*

How did CCCOc1ccc(C(=O)CCN2CCCCC2)cc1 do in these assays?
BAZ2B inh: -6.7%; JMJD2A Tudor inh: -13.3%; Six1-Eya2 blk: -3.2; HP1b chromo inh: 28.9%; CtBP-E1A inh: -0.1; G9a block: 17.8µM*

How did Cc1nc2c(C(=O)NCCc3ccc(Cl)cc3)c[nH]n2c(=O)c1Cc1ccc(Cl)cc1 do in these assays?
BAZ2B inh: -28.1%; JMJD2A Tudor inh: inconclusive; HP1b chromo inh: 21.3%; G9a block: 23.2%[59 µM]

What do the screens show for `NS(=O)(=O)c1ccc(-c2c(-c3ccccc3)sc3ccccc23)cc1`?
BAZ2B inh: 56.2µM*; JMJD2A Tudor inh: 79.4µM*; Six1-Eya2 blk: -3.1; HP1b chromo inh: 12.5%; CtBP-E1A inh: -1.7; G9a block: -3.1%[0.501 µM]

How did Cc1csc(N2CCN(c3cc4nc(-c5ccncc5)[nH]c4cc3Cl)CC2)n1 do in these assays?
BAZ2B inh: inconclusive; JMJD2A Tudor inh: 79.4µM*; Six1-Eya2 blk: 0.0; HP1b chromo inh: 24.7%; CtBP-E1A inh: -1.0; G9a block: 7.94µM*

What do the screens show for `CCOC(=O)N1CCN(C(=O)CN2C(=O)/C(=C\c3cccc(OC)c3)SC2=S)CC1`?
JMJD2A Tudor inh: -21.3%; HP1b chromo inh: 10.6%
